The results in this text go back to PubChem BioAssay (EPA / NIEHS).

Several values for one entry are separate records, joined by “and”; a condition that tells them apart may be missing. Identical values can stand only once. Records with an inconclusive call do not appear. Where a structure was tested more than once in an assay, its records may differ in their call. Activity calls are given as the source filed them. The calls were made as follows: active = hit-call score of the fitted dose curve at least 0.9, where 1 is the maximum; inconclusive = response in the unintended direction; inactive = score below 0.9.

The target of the assay is Cellular tumor antigen p53 (Homo sapiens) (UniProt P04637). Kind of assay: TOX21_p53_BLA_p5_ratio: Tox21 HCT-116 p53 Agonism Beta-lactamase Assay, Ratio, Phase 5 (AID 2283599). The text has this: TOX21_p53_BLA_p5 is a cell-based, single-readout assay that uses HCT116, a human intestinal cell line, […] in a 1536-well plate.TOX21_p53_BLA_p5_ratio is an assay readout measuring reporter gene via receptor activity and designed using inducible reporter (beta lactamase induction) detected with GAL4 b-lactamase reporter gene. The signal is derived from the ratio of cleaved (ch2) to uncleaved (ch1) reporter gene substrate used as the measure of target activity.Data from the assay component TOX21_p53_BLA_p5_ratio was analyzed into 1 assay endpoint. This assay endpoint, TOX21_p53_BLA_p5_ratio, was analyzed in the positive analysis fitting direction relative to DMSO as the negative control and baseline of activity. Using a type of inducible reporter, gain-of-signal activity can be used to understand changes in the reporter gene as they relate to the gene TP53. Furthermore, this assay endpoint can be referred to as a primary readout, because this assay has produced multiple assay endpoints and this ratio serves a reporter gene function to understand target activity. To generalize the intended target to other relatable targets, this assay endpoint is annotated to the DNA binding intended target family, where the subfamily is tumor suppressor.
Chain of Cellular tumor antigen p53 (Homo sapiens) (P04637 whole entry, looked up, the tested form may be a part): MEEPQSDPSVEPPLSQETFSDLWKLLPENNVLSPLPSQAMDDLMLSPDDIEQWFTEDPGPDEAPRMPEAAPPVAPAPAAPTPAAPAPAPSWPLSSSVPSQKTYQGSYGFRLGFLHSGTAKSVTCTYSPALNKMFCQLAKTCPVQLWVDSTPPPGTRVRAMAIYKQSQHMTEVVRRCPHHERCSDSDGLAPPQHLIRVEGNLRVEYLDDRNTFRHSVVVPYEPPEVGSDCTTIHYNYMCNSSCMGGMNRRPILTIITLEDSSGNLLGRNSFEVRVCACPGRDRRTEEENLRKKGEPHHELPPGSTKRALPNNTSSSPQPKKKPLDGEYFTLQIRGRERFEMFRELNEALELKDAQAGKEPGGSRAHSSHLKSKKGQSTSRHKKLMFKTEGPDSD
Thawing Method: Place 14 mL of pre-warmed thaw medium into a 15 mL of conical tub. Remove the vial of cells to be thawed from liquid nitrogen and thaw rapidly by placing at 37C in a water bath with gentle agitation for 1-2 minutes. Decontaminate the vial by wiping with 70% ethanol before opening in a biological safety cabinet. Transfer the vial contents drop-wise into 14 mL of thaw medium in a sterile 15-mL conical tub. Centrifuge cells at 900 rpm for 4 minutes and resuspend in thaw medium. Transfer contents to the T75 tissue culture flask containing Thaw Medium and place flask in a humidified 37C/5% CO2 incubator. Switch to growth medium at first passage.Propagation Method: Aspirate medium, rinse once in DPBS, add 0.25% Trypsin/EDTA and swirl to coat the cell evenly. Add an equal volume of Growth Medium to inactivate Trypsin after 2-3 minutes incubation at 37C. Centrifuge cells at 900 rpm for 4 minutes and resuspend in growth medium. Cell should be passage or fed at least twice a week.Assay Protocol: Harvest cells from culture in growth medium and resuspend in assay medium. 2.2 Dispense 4000 cells/5 uL/well into 1536-well black/clear bottom plates using a Multidrop dispenser. After the cells were incubated at 37C for 5 hours, 23 nL of compounds dissolved in DMSO were transferred to the assay plate by a PinTool resulting in a 217-fold dilution. Incubate the plates for 16 hours at 37C, 5% CO2. Add 1 uL of 6X LiveBLAzer FRET B/G (CCF4-AM) Substrate Mixture to each well using a BioRAPTR dispenser and incubate the plates at room temperature for 2 hours. Measure fluorescence intensity at 460 and 530 nm emission and 405 nm excitation by an Envision detector. Data is expressed as the ratio of 460nm/530nm emissions. Add 4 uL of Cell-titer Glo to each well using BioRAPTR and incubate the plates at room temperature for 2 hours. Measure fluorescence intensity by a VewLux plate reader.
On to `CCCCC1CCC(O)CC1` (stereo not given), for which the AC50 is 83.6 µM (active).

`CC(=O)C(C)O` (stereo not given): the result was inactive.

Regarding `O=C(O)c1ccc(O)cc1`, the result was inactive.

For `CC(C)(C)c1ccc(C(=O)O)cc1`, the outcome was inactive.

`OCCc1ccccc1`: the result was inactive.

Consider `CSc1c(Cl)c(Cl)c(Cl)c(Cl)c1Cl`, for which the result was inactive.

Turning to `N[C@@H](Cc1cc(I)c(Oc2cc(I)c(O)c(I)c2)c(I)c1)C(=O)O`, the AC50 was 39.3 µM (active).

For the compound `NCC1CCCC(CN)C1` (stereo not given), the result was inactive.

For `CC(CN=Cc1ccccc1O)N=Cc1ccccc1O` (stereo not given), the result was inactive.

`CCCCCCCCCC(C)C=O` (stereo not given): the result was inactive.

As for `C=C1CC[C@H](O)C/C1=C/C=C1\CCC[C@]2(C)[C@@H]([C@H](C)/C=C/[C@H](C)C(C)C)CC[C@@H]12`, the AC50 was 70.5 µM (active) and the result was inactive.

For `CN(C)CCOc1ccc(/C(=C(/CCCl)c2ccccc2)c2ccccc2)cc1`, the AC50 is 74 µM (active) and the result was inactive.

Take `N#Cc1ccc(CC(=O)c2cccc(C(F)(F)F)c2)cc1`: the outcome was inactive.

Consider `CC(=O)O[C@@H]1CC2CCC1(C)C2(C)C` (stereo not given in full), for which the outcome was inactive.

As for `Nc1ccccc1[N+](=O)[O-]`, the outcome was inactive.

Turning to `CS(=O)(=O)OCCCCOS(C)(=O)=O`, the result was inactive.

As for `CCC(C)c1cc([N+](=O)[O-])cc([N+](=O)[O-])c1OC(=O)OC(C)C` (stereo not given), the AC50 is 36.9 µM (active).

For the compound `C=Cc1ccc(C)cc1`, the result was inactive.

On to `CCCCCCC(CO)CCCC` (stereo not given), for which the result was inactive.

As for `c1ccc2[nH]cnc2c1`, the outcome was inactive.

Regarding `CCN(CCN)c1cccc(C)c1`, the result was inactive.

Turning to `CCCCC(CC)COC(=O)c1ccc(O)cc1` (stereo not given), the AC50 was 69.4 µM (active) and 62.4 µM (active).

With `CCCN(CCC)S(=O)(=O)c1ccc(C(=O)O)cc1`, the outcome was inactive.

`CN1CCOCC1`: the result was inactive.

As for `Clc1ccc(C(c2ccccc2Cl)C(Cl)Cl)cc1` (stereo not given), the AC50 is 83.4 µM (active) and 42.3 µM (active).

Consider `O=c1[nH]c(=O)c2cn[nH]c2[nH]1`, for which the result was inactive.

As to `CCCC(=O)OC(C)(C)Cc1ccccc1`, the result was inactive.

Regarding `C[N+](C)(C)CCCCCC[N+](C)(C)C`, the outcome was inactive.

On to `CCOC(=O)C1OC1c1ccccc1` (stereo not given), for which the outcome was inactive.

For the compound `CC/C=C\CCOC(=O)CC`, the outcome was inactive.

In the case of `FC(F)(F)COCC(F)(F)F`, the result was inactive.

In the case of `CCCSc1ccc2nc(NC(=O)OC)[nH]c2c1`, the AC50 was 373 nM (active) and 193 nM (active).

`CCOc1ccc(NC(=O)CC(C)O)cc1` (stereo not given): the result was inactive.

For `CCCCCCOC(=O)C(C)C`, the outcome was inactive.

On to `CN1C(=O)c2ccccc2C1=O`, for which the outcome was inactive.

On to `COC(=O)C=C(C)CCC=C(C)C`, for which the outcome was inactive.

As to `COC(C)(C)CC(C)=O`, the result was inactive.

For `COc1cc(CCC(C)=O)ccc1O`, the outcome was inactive.

In general, AC50 refers to the midpoint of the concentration-response curve, whichever way the signal moves.
